The results in this text go back to PubChem BioAssay (NCI).

The panel holds about 79,000 compounds, 15% with a hit somewhere; the sample as a whole holds those more often. Active and inactive are the calls of the source. No stated cut-off is given here; in the data, active means growth inhibition above about 70%; inactive means the rest.

This test can be described thus: NCI Yeast Anticancer Drug Screen. Data for the rad50 strain (AID 155).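 Further: 0% = growth of vehicle-only cultures of the same strain.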 Conditions: S. cerevisiae rad50 strain growth inhibition; at 50.0 µM; hits give high values. An outline of the steps: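 Relative growth inhibition (compound vs vehicle) was measured in yeast with a defined repair-gene alteration.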
For the molecule `N#C/C(=C\C(Cl)=C/c1ccccc1)C(N)=S`, the growth inhibition is 50.1% (inactive).
The same measure for `CC[N+](C)(CC)CCC(=O)/C=C/c1ccccc1`: 87.5% (active); for `CC(=O)n1c(=S)n(C(C)=O)c2ccccc21`: 51.5% (inactive); for `Nc1ccccc1/C=C1/Sc2cc[nH]c2C1=O`: 4.9% (inactive).
`C=C1CC2(CCCC3(CC(=C)C(=O)O3)C2(C)C)OC1=O` (configuration not stated): the growth inhibition is 33% (inactive).
For the molecule `O=C1/C(=C\c2ccc(Cl)cc2Cl)Sc2scc(-c3ccc(O)c(O)c3)[n+]21`, the growth inhibition was 86.2% (active).
As to `COc1cc(OC(C)C)cc2c1C(=O)C(C(O)(O)C(F)(F)F)=CC2=O`, the growth inhibition was 72.4% (active).
Consider `Cc1c(N=Nc2ccc(Br)cc2)c(-c2ccccc2)nn1C(N)=S`, for which the growth inhibition is 97.7% (active).
Take `COc1ccc2nc3c([N+](=O)[O-])ccc(NCCCN(C)C)c3c(N)c2c1`: the growth inhibition was 90.3% (active).
As to `CN(C)CCC[Si]1(C)c2ccccc2CCc2ccccc21`, the growth inhibition is 82.8% (active).
As to `CC(=O)N(C)c1cc(NCc2ccccc2)ccc1OCc1ccccc1`, the growth inhibition is 98.1% (active).
Regarding `ClCCOCCOc1c(Cl)cc(Cl)c(Cl)c1Cl`, the growth inhibition is 58.4% (inactive).
For `Nc1ccc2nc(N)sc2c1`, the growth inhibition is 20.1% (inactive).
The same measure for `CC(C)(C)c1cc(C2c3cc4c(cc3OC(O)(CO)C2C(=O)O)OCO4)cc(C(C)(C)C)c1O` (configuration not stated) (tested in a mixture with another compound): 49.9% (inactive); for `COc1ccc(C2COc3c(ccc(O)c3O)C2)cc1OC` (configuration not stated): 25.2% (inactive); for `Cc1ccc(OCC2CO2)c(Br)c1` (configuration not stated): 78.2% (active).
The same measure for `CCN(CC)CCNc1ccc(C)c2sc3c(OC)cccc3c(=O)c12`: 74.6% (active).
